Measured values as given in PubChem BioAssay (Tox21).
Results filed as inconclusive are left out. A call without a number means that no potency is given here. Active and inactive are the calls of the source. Unless noted, the call rests on the fitted dose curve.

Key:
[1] = Nuclear factor erythroid 2-related factor 2/antioxidant responsive element (Nrf2/ARE) small molecule agonists: qHTS cell viability counter screen in human keratinocytes (AID 1919968; active means well fitted cell-killing curve with a large enough effect in the repeat runs; further: nearly all actives have a fitted effect of over 55% in size); settings: KeratinoSens HaCaT ARE cells viability, CellTiter-Fluor, 24 h; series mostly up to 92.4 µM
How it was run: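 HaCaT ARE reporter line, 1,500 cells/well; 5 h settle, 37 C/5% CO2; cpd in DMSO pinned; 23 h exposure; CellTiter-Fluor, 1 h; fluorescence.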

[2] = Nuclear factor erythroid 2-related factor 2/antioxidant responsive element (Nrf2/ARE) small molecule agonists: luciferase reporter gene qHTS assay in human keratinocytes (AID 1919969); settings: KeratinoSens HaCaT ARE-luciferase, luminescence, 24 h; series mostly up to 92.4 µM; further: nearly all actives have a fitted effect of over 35% in size; further: potency means the concentration at half of the fitted maximal effect
[3] = target: Gonadotropin-releasing hormone receptor (Homo sapiens) (UniProt P30968); assay: Human gonadotropin-releasing hormone receptor (GnRHR) small molecule agonists, calcium flux assay in GnRHR-HEK293 cells (AID 1920063); settings: calcium flux fluorescence, agonist mode; series mostly up to 57.6 µM; further: nearly all actives have a fitted effect of over 35% in size; further: potency means the concentration at half of the fitted maximal effect
How it was run: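 GnRHR-HEK293, 1500 cells/well, 18 h 37 C/5% CO2; Ca dye 1 h 37 C; cpd pinned (DMSO), agonist mode; kinetic FL 480/540, 3 min, 1 s reads; 15 conc, n=3.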

[4] = G protein-coupled receptor (GPCR) small molecule agonists, calcium flux assay: HEK293 wild type cell line counter screen (AID 1920065); settings: HEK293 WT calcium flux, fluorescence, agonist mode; series mostly up to 57.6 µM
How it was run: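 Kinetic fluorescence at Ex/Em 480/540, recorded every second over 3 min, served as the read-out after compound addition. Each compound was tested at 15 concentrations in triplicate on cells pre-loaded with calcium dye for 1 h.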

[5] = p53 small molecule agonists, cell-based qHTS assay with human liver microsomes: qHTS cell viability counter screen (AID 1963579); settings: p53RE-bla HCT-116 viability, ATP luminescence, 16 h, HLM; series mostly up to 66 µM; further: nearly all actives have a fitted effect of over 45% in size
How it was run: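 Cytotoxicity counter screen: p53RE-bla, 4,000 cells/well; 5 h settle, 37 C/5% CO2; cpd + HLM 0.5 mg/mL + NADPH 0.5 mg/mL (final); 16 h, 37 C; CellTiter-Glo, 30 min RT, luminescence.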

[6] = p53 small molecule agonists, cell-based qHTS assay with rat liver microsomes: qHTS cell viability counter screen (AID 1963580); settings: p53RE-bla HCT-116 + rat microsomes, ATP viability, 16 h; series mostly up to 66 µM; further: nearly all actives have a fitted effect of over 45% in size
How it was run: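 Intracellular ATP, by CellTiter-Glo luminescence, defines viability. HCT-116 p53RE-bla cells, 4,000 per well, were compound-treated in the presence of rat liver microsomes and NADPH for 16 h at 37 C.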

[7] = p53 small molecule agonists, cell-based qHTS assay: qHTS cell viability counter screen (AID 1963581); settings: p53RE-bla HCT-116 viability, ATP luminescence, 16 h; series mostly up to 66 µM; further: nearly all actives have a fitted effect of over 45% in size
How it was run: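 HCT-116 p53RE-bla cells, 4,000/well, plated 5 h before compound pin transfer; 16 h at 37 C; bla substrate 2 h RT; then CellTiter-Glo, 30 min RT, luminescence.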

[8] = target: 5-hydroxytryptamine receptor 2A (Homo sapiens) (UniProt P28223); assay: 5-hydroxytryptamine receptor 2A (HTR2A) small molecule agonists, cell-based qHTS assay (AID 1963587); settings: HTR2A-CHO cells, calcium flux fluorescence, agonist mode; series mostly up to 76.8 µM; further: nearly all actives have a fitted effect of over 30% in size
How it was run: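 Kinetic calcium-flux fluorescence (2 min, 1 sec intervals) after compound addition in agonist mode. HTR2A-CHO cells were cultured 18 h, then dye-loaded 1 h at 37 C.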

[9] = target: Muscarinic acetylcholine receptor M1 (Homo sapiens) (UniProt P11229); assay: Cholinergic receptor muscarinic 1 (CHRM1) small molecule antagonists, cell-based qHTS assay (AID 1963588); settings: CHRM1-CHO antagonist mode, calcium flux fluorescence; series mostly up to 61.5 µM; further: nearly all actives have a fitted effect of over 40% in size
How it was run: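 CHRM1-CHO calcium-flux assay, antagonist mode. Cells were seeded 18 h, dye-loaded 1 h at 37 C and given compound for 5 min at RT, then acetylcholine was added at 50nM. FDSS fluorescence was read 3 min; 15 concentrations, three runs.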

[10] = target: Muscarinic acetylcholine receptor M1 (Homo sapiens) (UniProt P11229); assay: Cholinergic receptor muscarinic 1 (CHRM1) small molecule agonists, cell-based qHTS assay (AID 1963589); settings: CHRM1-CHO cells, agonist mode, calcium flux fluorescence; series mostly up to 76.8 µM; further: nearly all actives have a fitted effect of over 35% in size; further: potency means the concentration at half of the fitted maximal effect
How it was run: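 Human M1 in stable CHO line; 18 h plating, 1 h dye load 37 C; cpd added (agonist mode); Ca2+ fluorescence kinetic read, 1 s intervals; 15 conc, 3 runs.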

[11] = cAMP Responsive Elements (CRE) small molecule agonists, cell-based qHTS assay (AID 1963590); settings: CRE-bla HEK293T, beta-lactamase FRET ratio, 3 h; series mostly up to 92.4 µM
How it was run: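 HEK 293T CRE-bla, 2,000 cells/well, 18 h preincubation 37 C/5% CO2; cpds (DMSO) pinned, 3 h; LiveBLAzer B/G FRET substrate, 2 h RT.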

[12] = cAMP Responsive Elements (CRE) small molecule antagonists, cell-based qHTS assay (AID 1963591; active means well fitted inhibition curve with a large enough effect in the signal ratio in the repeat runs, not every such curve was filed as active; the % refers to the signal ratio); settings: CRE-bla HEK293T, beta-lactamase FRET ratio; series mostly up to 92.4 µM
How it was run: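 Beta-lactamase reporter read by FRET substrate (LiveBLAzer B/G) after 2 h at room temperature. CRE-bla HEK293T cells had received compound plus 0.25 uM (final) NKH477 for 3 h at 37 °C.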

[13] = target: Beta-2 adrenergic receptor (Homo sapiens) (UniProt P07550); assay: Adrenergic beta2 receptor (ADRB2) small molecule antagonists, cell-based qHTS assay (AID 1963592); settings: CHO-ADRB2 cells, isoproterenol-stimulated cAMP HTRF ratio, 0.5 h; series mostly up to 92.4 µM; further: nearly all actives have a fitted effect of over 50% in size
How it was run: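 Cells (CHO, stable ADRB2 overexpression) incubated 18-20hr at 37C; compounds added from DMSO; agonist mix (1nM isoproterenol, 100uM IBMX, 25uM Ro-20-1724) added; 0.5hr RT; d2-cAMP and anti-cAMP-cryptate added; 1hr RT; 665/615 nm read.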

[14] = target: Beta-2 adrenergic receptor (Homo sapiens) (UniProt P07550); assay: Adrenergic beta2 receptor (ADRB2) small molecule agonists, cell-based qHTS assay (AID 1963593); settings: CHO-ADRB2 cells, cAMP HTRF, 30 min; series mostly up to 92.4 µM;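 further: CHO cells stably overexpressing human ADRB2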
How it was run: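 CHO cells stably over-expressing ADRB2 were plated overnight at 37C, then dosed with compounds plus a stimulation mix containing 100uM IBMX and 25uM Ro-20-1724 for 0.5hr at room temperature. cAMP was measured by HTRF competition, 1hr.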

[15] = target: D(2) dopamine receptor (Homo sapiens) (UniProt P14416); assay: Dopamine D2 receptor (DRD2) small molecule agonists, cell-based qHTS assay (AID 1963594); settings: HEK293-DRD2 cAMP HTRF, agonist mode, 30 min; series mostly up to 92.4 µM; further: nearly all actives have a fitted effect of over 35% in size
How it was run: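 cAMP accumulation in DRD2-HEK293 cells measured by HTRF after 1 h detection; compounds added 10 min before NKH477 (200nM […]) forskolin-analogue stimulation, 30 min at room temperature, with Ro20-1724 present at 0.1 mM final.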

[16] = target: D(2) dopamine receptor (Homo sapiens) (UniProt P14416); assay: Dopamine D2 receptor (DRD2) small molecule antagonists, cell-based qHTS assay (AID 1963595; active means well fitted inhibition curve with a large enough effect in the signal ratio in the repeat runs, with a control signal flat; the % refers to the signal ratio); settings: HEK293-DRD2 cAMP HTRF antagonist mode; series mostly up to 92.4 µM
How it was run: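 HEK293 cells stably expressing DRD2 were preincubated with 0.1 mM Ro20-1724, then with compound for 10 min at room temperature. Cells were stimulated with 200 nM NKH477 plus 12 nM quinpirole for 30 min, and cAMP was read by HTRF.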

[17] = p53 small molecule agonists, cell-based qHTS assay with human liver microsomes (AID 1963577); settings: HCT-116 p53RE-bla with human liver microsomes, ratio, 16 h; series mostly up to 66 µM
How it was run: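 Fluorescence of the beta-lactamase reporter in p53RE-bla cells, detected with LiveBLAzer substrate (2 h, room temperature, dark), served as the read-out after 16 h compound exposure at 37 C with human liver microsomes and NADPH, each 0.5 mg/mL final.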

[18] = p53 small molecule agonists, cell-based qHTS assay with rat liver microsomes (AID 1963578); settings: HCT-116 p53RE-bla, beta-lactamase ratio, 16 h; series mostly up to 66 µM
How it was run: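 Cells carrying a p53 response element–beta-lactamase reporter were plated and rested 5 h, then dosed with compound in DMSO plus rat liver microsomes and NADPH, each at 0.5 mg/mL final. After 16 h at 37 C, LiveBLAzer substrate was added for 2 h.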

[19] = p53 small molecule agonists, cell-based qHTS assay (AID 1963582; active means well fitted activation curve with a large enough effect in the signal ratio in the repeat runs, not every such curve was filed as active; the % refers to the signal ratio); settings: HCT-116 p53RE-bla reporter, beta-lactamase FRET ratio, 16 h; series mostly up to 66 µM
How it was run: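 Reporter line: p53RE-bla. Pre-incubation 5 h, 37 C, 5% CO2; compound (DMSO, pin tool) 16 h, 37 C; B/G FRET substrate 2 h RT; fluorescence intensity read.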

[20] = target: 5-hydroxytryptamine receptor 2A (Homo sapiens) (UniProt P28223); assay: 5-hydroxytryptamine receptor 2A (HTR2A) small molecule antagonists, cell-based qHTS assay (AID 1963586); settings: HTR2A-CHO cells, DOI-induced calcium flux, fluorescence; series mostly up to 61.5 µM; further: nearly all actives have a fitted effect of over 45% in size
How it was run: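 Antagonist-mode intracellular calcium assay: DOI (4 nM) added after 5 min compound pre-incubation at room temperature to dye-loaded HTR2A-CHO cells. Fluorescence followed for 3 min, sampled every second.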

Chain of 5-hydroxytryptamine receptor 2A (Homo sapiens) (P28223 whole entry, looked up): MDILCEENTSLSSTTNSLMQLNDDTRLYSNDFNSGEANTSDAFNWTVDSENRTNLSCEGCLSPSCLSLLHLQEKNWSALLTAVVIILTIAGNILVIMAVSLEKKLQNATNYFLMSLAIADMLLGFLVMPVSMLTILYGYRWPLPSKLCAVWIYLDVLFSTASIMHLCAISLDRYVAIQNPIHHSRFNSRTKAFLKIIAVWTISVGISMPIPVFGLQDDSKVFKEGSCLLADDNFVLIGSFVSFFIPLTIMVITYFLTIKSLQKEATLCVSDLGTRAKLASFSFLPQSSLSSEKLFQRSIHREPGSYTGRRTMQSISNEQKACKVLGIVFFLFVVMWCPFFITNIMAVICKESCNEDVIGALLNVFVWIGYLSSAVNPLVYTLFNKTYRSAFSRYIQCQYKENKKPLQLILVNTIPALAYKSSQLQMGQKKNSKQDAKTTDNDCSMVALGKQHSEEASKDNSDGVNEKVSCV
Chain of D(2) dopamine receptor (Homo sapiens) (P14416 whole entry, looked up): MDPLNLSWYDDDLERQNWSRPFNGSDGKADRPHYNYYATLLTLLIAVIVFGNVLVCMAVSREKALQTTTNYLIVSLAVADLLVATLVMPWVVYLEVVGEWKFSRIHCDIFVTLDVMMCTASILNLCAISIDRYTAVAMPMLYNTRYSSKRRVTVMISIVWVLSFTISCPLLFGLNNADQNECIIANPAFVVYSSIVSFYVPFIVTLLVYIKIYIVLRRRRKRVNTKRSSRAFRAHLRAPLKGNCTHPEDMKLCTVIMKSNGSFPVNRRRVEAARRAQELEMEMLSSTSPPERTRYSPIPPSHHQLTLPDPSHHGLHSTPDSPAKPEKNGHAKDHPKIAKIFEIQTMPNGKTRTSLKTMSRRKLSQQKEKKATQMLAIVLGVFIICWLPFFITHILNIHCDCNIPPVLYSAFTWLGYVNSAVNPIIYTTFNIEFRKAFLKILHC
Chain of Gonadotropin-releasing hormone receptor (Homo sapiens) (P30968 whole entry, looked up): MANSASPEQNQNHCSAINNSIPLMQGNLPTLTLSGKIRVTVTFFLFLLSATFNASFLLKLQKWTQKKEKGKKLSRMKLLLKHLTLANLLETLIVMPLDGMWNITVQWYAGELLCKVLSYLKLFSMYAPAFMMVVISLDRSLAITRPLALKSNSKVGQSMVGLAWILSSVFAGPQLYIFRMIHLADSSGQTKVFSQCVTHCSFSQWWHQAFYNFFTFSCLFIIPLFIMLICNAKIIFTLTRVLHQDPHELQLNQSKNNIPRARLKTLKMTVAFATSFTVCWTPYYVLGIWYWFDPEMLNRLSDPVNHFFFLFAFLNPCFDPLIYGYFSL
Chain of Muscarinic acetylcholine receptor M1 (Homo sapiens) (P11229 whole entry, looked up): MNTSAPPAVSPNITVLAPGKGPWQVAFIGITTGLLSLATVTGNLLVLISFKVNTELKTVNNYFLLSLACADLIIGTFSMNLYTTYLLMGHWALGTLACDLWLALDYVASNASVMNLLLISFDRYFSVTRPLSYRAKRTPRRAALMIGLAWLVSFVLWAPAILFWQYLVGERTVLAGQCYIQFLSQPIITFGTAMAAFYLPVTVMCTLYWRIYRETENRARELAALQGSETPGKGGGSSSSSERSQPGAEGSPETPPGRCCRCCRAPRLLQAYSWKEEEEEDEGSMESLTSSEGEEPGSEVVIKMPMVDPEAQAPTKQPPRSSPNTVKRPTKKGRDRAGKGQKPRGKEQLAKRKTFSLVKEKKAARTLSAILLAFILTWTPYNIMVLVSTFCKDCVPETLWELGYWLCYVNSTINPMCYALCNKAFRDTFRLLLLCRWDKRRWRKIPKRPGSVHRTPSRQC
Chain of Beta-2 adrenergic receptor (Homo sapiens) (P07550 whole entry, looked up): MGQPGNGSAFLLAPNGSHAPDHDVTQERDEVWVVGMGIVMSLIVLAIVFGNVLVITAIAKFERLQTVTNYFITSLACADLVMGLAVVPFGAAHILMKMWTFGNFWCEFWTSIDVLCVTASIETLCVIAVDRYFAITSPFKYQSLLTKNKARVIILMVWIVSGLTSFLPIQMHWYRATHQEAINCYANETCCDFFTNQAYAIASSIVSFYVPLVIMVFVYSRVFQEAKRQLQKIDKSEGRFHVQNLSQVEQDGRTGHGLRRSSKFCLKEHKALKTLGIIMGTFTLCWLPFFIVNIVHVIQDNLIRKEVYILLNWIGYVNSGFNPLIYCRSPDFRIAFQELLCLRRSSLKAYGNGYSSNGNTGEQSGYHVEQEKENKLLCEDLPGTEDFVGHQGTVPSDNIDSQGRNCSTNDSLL

| Compound | Potency [1] | Potency [2] | Potency [3] | Potency [4] | Potency [5] | Potency [6] | Potency [7] | Potency [8] | Potency [9] | Potency [10] | Potency [11] | Potency [12] | Potency [13] | Potency [14] | Potency [15] | Potency [16] | Potency [17] | Potency [18] | Potency [19] | Potency [20] |
| --- | --- | --- | --- | --- | --- | --- | --- | --- | --- | --- | --- | --- | --- | --- | --- | --- | --- | --- | --- | --- |
| COc1ccc(N)c(C)c1 | inactive | inactive | inactive | inactive | inactive | inactive | inactive | inactive | inactive | inactive | inactive | inactive | inactive | inactive | inactive | inactive | – | – | – | – |
| CC(O)CCCCn1c(=O)c2c(ncn2C)n(C)c1=O (stereo unspecified) | inactive | inactive | inactive | inactive | inactive | inactive | – | inactive | inactive | inactive | inactive | inactive | – | – | inactive | inactive | inactive | inactive | inactive | inactive |
| O=c1n(CCO)c(=O)n(CCO)c(=O)n1CCO | inactive | inactive | inactive | inactive | – | inactive | inactive | inactive | inactive | inactive | inactive | inactive | inactive | inactive | – | inactive | inactive | inactive | inactive | inactive |
| Clc1cc(Cl)c(Cl)c(Cl)c1Cl | inactive | inactive | inactive | inactive | – | inactive | inactive | inactive | inactive | inactive | inactive | inactive | inactive | inactive | inactive | inactive | inactive | inactive | inactive | inactive |
| CCN(CC)S(=O)(=O)c1ccc(C(=O)O)cc1 | inactive | inactive | inactive | inactive | inactive | inactive | – | inactive | – | inactive | inactive | – | inactive | inactive | – | – | inactive | inactive | inactive | inactive |
| Cc1cccnc1 | inactive | inactive | inactive | inactive | inactive | – | inactive | inactive | inactive | inactive | inactive | inactive | inactive | inactive | inactive | inactive | – | – | – | inactive |
| CN1C(CCl)Nc2cc(Cl)c(S(N)(=O)=O)cc2S1(=O)=O (stereo unspecified) | inactive | inactive | inactive | inactive | inactive | inactive | – | inactive | inactive | inactive | inactive | inactive | inactive | – | inactive | inactive | inactive | inactive | inactive | inactive |
| CCOc1ccccc1OCC | inactive | inactive | inactive | inactive | inactive | inactive | inactive | – | inactive | inactive | inactive | inactive | inactive | inactive | inactive | inactive | – | inactive | inactive | inactive |
| C#C[C@]1(O)CC[C@H]2[C@@H]3CCC4=CC(=O)CC[C@@H]4[C@H]3CC[C@@]21C | inactive | inactive | inactive | inactive | – | – | – | – | – | – | – | inactive | inactive | inactive | inactive | inactive | – | – | – | – |
| CCCCCCCCCCCCC(=O)O | inactive | inactive | inactive | – | inactive | inactive | inactive | inactive | inactive | inactive | inactive | inactive | inactive | inactive | inactive | inactive | inactive | inactive | inactive | inactive |
| C/C(=C(\CCO)SS/C(CCO)=C(\C)N(C=O)Cc1cnc(C)nc1N)N(C=O)Cc1cnc(C)nc1N | inactive | inactive | inactive | inactive | inactive | inactive | inactive | inactive | inactive | inactive | inactive | inactive | inactive | inactive | inactive | inactive | – | inactive | inactive | inactive |
| Cc1occc1S | inactive | 68.6 µM (active) | inactive | inactive | inactive | inactive | – | inactive | inactive | inactive | inactive | inactive | inactive | – | inactive | – | inactive | inactive | inactive | inactive |
| CC(C[N+](C)(C)C)OC(N)=O (stereo unspecified) | inactive | inactive | 13.5 µM (active) | – | inactive | inactive | inactive | inactive | inactive | 2.39 µM (active) | inactive | inactive | inactive | inactive | – | inactive | inactive | inactive | inactive | inactive |
| Nc1cc(=O)[nH]c(N)n1 | inactive | inactive | inactive | inactive | inactive | inactive | inactive | inactive | inactive | inactive | inactive | inactive | inactive | – | inactive | inactive | – | inactive | – | inactive |
